Test [1] concerns the target Steroid hormone receptor ERR1 (Homo sapiens) (UniProt P11474). Description: ATG_ERRa_TRANS: Attagene TRANS-FACTORIAL HepG2 Assay for human Estrogen-Related Receptor alpha (ERRa) (AID 2282971). Conditions: HepG2 Attagene TRANS reporter, ERRa transactivation. Put shortly:
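Reporter transcript induction was quantified by RT-PCR and capillary electrophoresis of FAM-labelled, HpaI-cut products after 24 h treatment of HepG2 cells carrying transiently transfected GAL4-UAS reporter units and an exogenous ERRa-Gal4 fusion; activity scored as increase over DMSO.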

The target of test [2] is X-box-binding protein 1 (Homo sapiens) (UniProt P17861). The test can be described thus: ATG_Xbp1_CIS: Attagene CIS-FACTORIAL HepG2 Assay for human X-box Binding Protein 1 (XBP1) (AID 2282972; active means hit-call score of the fitted dose curve at least 0.9, where 1 is the maximum; inactive means score below 0.9). Conditions: HepG2 XBP1 cis-element reporter, Attagene multiplex; actives raise or lower the signal. The gist of the method:
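Multiplexed cis-reporter readout in transfected HepG2 liver cells. Exposure lasted 24 hours. Activity in either direction was fitted against DMSO as negative control and baseline.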

The nature of test [3]: ATG_M_19_TRANS: Attagene TRANS-FACTORIAL HepG2 Assay for M19 Transcription Factor (Internal Marker) (AID 2282974). Conditions: HepG2 Attagene TRANS-FACTORIAL M19 internal marker reporter. The gist of the method:
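Background-control readout: after 24 h chemical exposure of transfected HepG2 carrying GAL4-driven reporter units, RNA was reverse-transcribed, amplified, fluorescently labeled and sized by capillary electrophoresis; gain-of-signal fit against DMSO.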

Test [4] deals with Estrogen-related receptor gamma (Homo sapiens) (UniProt P62508). The test can be described thus: ATG_ERRg_TRANS: Attagene TRANS-FACTORIAL HepG2 Assay for human Estrogen-Related Receptor gamma (ERRg) (AID 2282977).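 Further: hits increase reporter signal over DMSO so potencies reflect activators.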 Conditions: HepG2 Attagene TRANS reporter, ERRg transactivation. The gist of the method:
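Readout: fluorescent reporter-mRNA fragments resolved by capillary electrophoresis after RT-PCR and HpaI cut. Cells: transiently transfected HepG2 carrying GAL4-UAS reporters driven by exogenous NR-Gal4 chimeras, dosed 24 h. Activity fitted upward relative to DMSO baseline.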

For test [5], the target named is Oxysterols receptor LXR-beta (Homo sapiens) (UniProt P55055). The test can be described thus: ATG_LXRb_TRANS: Attagene TRANS-FACTORIAL HepG2 Assay for human Liver X Receptor beta (LXRb) (AID 2282981). Conditions: HepG2 Attagene TRANS GAL4-LXRb reporter, mRNA. Put shortly: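 Liver-derived HepG2 cells transfected with Gal4-responsive reporters were dosed for 24 h. Activation was scored as rise in reporter mRNA, by RT-PCR and capillary electrophoresis, above DMSO baseline.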

Test [6] can be described thus: ATG_M_06_TRANS: Attagene TRANS-FACTORIAL HepG2 Assay for M06 Transcription Factor (Internal Marker) (AID 2282983).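 Further: reporter transcript level by RT-PCR then capillary electrophoresis fluorescence.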 Conditions: HepG2 Attagene TRANS M06 internal marker reporter. Put shortly:
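Background control endpoint: reporter mRNA from transiently transfected HepG2 after 24 h dosing, detected by RT-PCR with capillary electrophoresis fluorescence. Analysed for gain versus DMSO.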

The nature of test [7]: ATG_M_32_TRANS: Attagene TRANS-FACTORIAL HepG2 Assay for M32 Transcription Factor (Internal Marker) (AID 2282984).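 Further: transcript level of a background control reporter unit measured by RT-PCR and capillary electrophoresis.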 Conditions: HepG2 Attagene TRANS M32 internal marker reporter. The gist of the method:
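Fluorescence-detected mRNA induction, HepG2 liver cells, 24 h after dosing. Multiple GAL4-UAS reporter units introduced by transient transfection; background-control endpoint analysed for gain of signal against DMSO.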

In test [8] the target is Nuclear receptor subfamily 4 group A member 2 (Homo sapiens) (UniProt P43354). Description: ATG_NURR1_TRANS: Attagene TRANS-FACTORIAL HepG2 Assay for human Nuclear Receptor Related Protein 1 (NURR1) (AID 2282985). Conditions: HepG2 Attagene TRANS reporter, mRNA readout. The gist of the method: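 Chimeric NR-Gal4 proteins were expressed in human HepG2 cells bearing GAL4-UAS reporter units, and induced reporter mRNA was quantified 24 h post-dosing by RT-PCR and capillary electrophoresis.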

For test [9], the target named is Transcriptional activator Myb (Homo sapiens) (UniProt P10242). The test can be described thus: ATG_Myb_CIS: Attagene CIS-FACTORIAL HepG2 Assay for human Myeloblastosis (Myb) Proto-Oncogene Transcription Factor (AID 2282986; active means hit-call score of the fitted dose curve at least 0.9, where 1 is the maximum; inactive means score below 0.9). Conditions: HepG2 Attagene CIS-FACTORIAL Myb reporter transcription; actives raise or lower the signal. The gist of the method: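 Reporter mRNA is quantified by RT-PCR and capillary electrophoresis 24 h after dosing HepG2 cells transfected with cis-regulated reporter units, which track endogenous transcription factor activity. Gain and loss of signal are fitted versus DMSO baseline.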
Sequence of Transcriptional activator Myb (Homo sapiens) (P10242 whole entry, looked up): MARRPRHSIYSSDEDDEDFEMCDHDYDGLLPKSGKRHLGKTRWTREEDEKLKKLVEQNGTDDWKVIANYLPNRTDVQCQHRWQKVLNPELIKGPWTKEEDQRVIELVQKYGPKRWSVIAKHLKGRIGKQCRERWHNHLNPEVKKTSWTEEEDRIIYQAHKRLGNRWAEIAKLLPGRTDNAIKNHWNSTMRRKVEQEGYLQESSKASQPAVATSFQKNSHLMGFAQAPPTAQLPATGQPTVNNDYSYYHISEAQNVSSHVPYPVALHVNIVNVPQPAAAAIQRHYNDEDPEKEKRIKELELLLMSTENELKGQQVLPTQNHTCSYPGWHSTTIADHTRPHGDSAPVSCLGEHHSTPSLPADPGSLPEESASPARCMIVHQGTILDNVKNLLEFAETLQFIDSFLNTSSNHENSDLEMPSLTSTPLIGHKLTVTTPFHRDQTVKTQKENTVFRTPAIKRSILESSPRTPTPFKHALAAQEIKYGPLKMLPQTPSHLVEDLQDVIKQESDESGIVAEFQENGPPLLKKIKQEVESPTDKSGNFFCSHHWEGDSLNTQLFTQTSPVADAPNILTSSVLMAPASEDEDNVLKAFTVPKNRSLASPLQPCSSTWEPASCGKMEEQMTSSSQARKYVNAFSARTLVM

Test [10] concerns the target Nuclear respiratory factor 1 (Homo sapiens) (UniProt Q16656). Description: ATG_NRF1_CIS: Attagene CIS-FACTORIAL HepG2 Assay for human Nuclear Respiratory Factor 1 (NRF1) Orphan Gene (AID 2282987; active means hit-call score of the fitted dose curve at least 0.9, where 1 is the maximum; inactive means score below 0.9). Conditions: HepG2 NRF1 cis-element reporter, Attagene multiplex; actives raise or lower the signal. Put shortly:
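Endogenous NRF1-driven reporter transcription in transfected HepG2 cells after 24 h treatment. Readout: RT-PCR products, 6-FAM labelled and resolved by capillary electrophoresis; changes fitted both directions relative to DMSO.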

A short description of test [11]: ATG_NFI_CIS: Attagene CIS-FACTORIAL HepG2 Assay for human Nuclear Factor I (NFI) (AID 2282989; active means hit-call score of the fitted dose curve at least 0.9, where 1 is the maximum; inactive means score below 0.9). Conditions: HepG2 cis-regulatory reporter, NFI response element transcription; actives raise or lower the signal. Put shortly: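 Cells: human liver HepG2, transiently transfected with promoter-regulated reporter transcription units. Exposure 24 h. Detection: fluorescent RT-PCR products separated by capillary electrophoresis, normalised to DMSO negative control.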

The target in test [12] is Myc proto-oncogene protein (Homo sapiens) (UniProt P01106). Description: ATG_Myc_CIS: Attagene CIS-FACTORIAL HepG2 Assay for human Myelocytomatosis (Myc) Proto-Oncogene Transcription Factor (AID 2282990; active means hit-call score of the fitted dose curve at least 0.9, where 1 is the maximum; inactive means score below 0.9). Conditions: HepG2, Attagene cis-reporter transcription factor activity; actives raise or lower the signal. Put shortly:
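HepG2 cells transiently transfected with multiple cis-promoter-driven reporter transcription units, so endogenous TF activity is read. After 24 h compound exposure, reporter mRNA was quantified by RT-PCR, 6-FAM labelling, HpaI digestion and capillary electrophoresis; bidirectional fit versus DMSO.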

The target in test [13] is Estrogen receptor (Homo sapiens) (UniProt P03372). Description: ATG_ERa_TRANS: Attagene TRANS-FACTORIAL HepG2 Assay for human Estrogen Receptor alpha (ERa) (AID 2282970). Conditions: HepG2 Attagene TRANS ERa GAL4 reporter, mRNA. The gist of the method: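 Liver-derived HepG2 cells expressing chimeric nuclear receptor-Gal4 proteins from transient transfection were exposed for 24 hours. Gain of reporter mRNA signal versus DMSO, read by capillary electrophoresis of FAM-labelled PCR products, was recorded.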
Sequence of Estrogen receptor (Homo sapiens) (P03372 whole entry, looked up, the tested form may be a part): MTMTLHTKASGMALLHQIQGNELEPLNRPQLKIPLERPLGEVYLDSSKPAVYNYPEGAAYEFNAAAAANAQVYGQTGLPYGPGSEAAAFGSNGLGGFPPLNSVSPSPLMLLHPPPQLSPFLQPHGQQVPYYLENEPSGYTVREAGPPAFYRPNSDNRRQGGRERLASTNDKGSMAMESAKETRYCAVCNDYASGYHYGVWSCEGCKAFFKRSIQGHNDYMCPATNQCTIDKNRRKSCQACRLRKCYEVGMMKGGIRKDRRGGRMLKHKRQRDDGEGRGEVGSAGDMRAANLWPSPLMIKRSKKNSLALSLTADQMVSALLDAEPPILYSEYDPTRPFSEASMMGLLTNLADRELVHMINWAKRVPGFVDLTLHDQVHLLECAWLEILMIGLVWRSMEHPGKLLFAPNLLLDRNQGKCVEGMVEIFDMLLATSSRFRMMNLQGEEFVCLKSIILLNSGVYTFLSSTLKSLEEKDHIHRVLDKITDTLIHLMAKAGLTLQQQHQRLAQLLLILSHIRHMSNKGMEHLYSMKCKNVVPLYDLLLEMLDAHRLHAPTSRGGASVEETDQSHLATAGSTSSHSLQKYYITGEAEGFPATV

Test [14] has as its target Glucocorticoid receptor (Homo sapiens) (UniProt P04150). Description: ATG_GR_TRANS: Attagene TRANS-FACTORIAL HepG2 Assay for human Glucocorticoid Receptor (GR) (AID 2282978).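 Further: activators score as hits since higher reporter transcript over DMSO is fitted.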 Conditions: HepG2 Attagene TRANS GR reporter, mRNA transcription. Put shortly:
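Readout is reporter transcript from a chimeric GR-Gal4 acting on GAL4-UAS in transfected human HepG2 liver cells after 24 h exposure, quantified by RT-PCR and capillary electrophoresis. Activation fitted upward against DMSO.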

The target of test [15] is Hepatocyte nuclear factor 4-alpha (Homo sapiens) (UniProt P41235). The test can be described thus: ATG_HNF4a_TRANS: Attagene TRANS-FACTORIAL HepG2 Assay for human Hepatocyte Nuclear Factor 4 alpha (HNF4a) (AID 2282982). Conditions: HepG2 HNF4a transactivation reporter, mRNA readout. Put shortly: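 Using HepG2 liver cells transfected with GAL4-UAS reporter units, chemical-induced mRNA increases were assessed after 24 hours. Fluorescent RT-PCR fragments were separated by capillary electrophoresis and compared with DMSO negative controls.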
Sequence of Hepatocyte nuclear factor 4-alpha (Homo sapiens) (P41235 whole entry, looked up, the tested form may be a part): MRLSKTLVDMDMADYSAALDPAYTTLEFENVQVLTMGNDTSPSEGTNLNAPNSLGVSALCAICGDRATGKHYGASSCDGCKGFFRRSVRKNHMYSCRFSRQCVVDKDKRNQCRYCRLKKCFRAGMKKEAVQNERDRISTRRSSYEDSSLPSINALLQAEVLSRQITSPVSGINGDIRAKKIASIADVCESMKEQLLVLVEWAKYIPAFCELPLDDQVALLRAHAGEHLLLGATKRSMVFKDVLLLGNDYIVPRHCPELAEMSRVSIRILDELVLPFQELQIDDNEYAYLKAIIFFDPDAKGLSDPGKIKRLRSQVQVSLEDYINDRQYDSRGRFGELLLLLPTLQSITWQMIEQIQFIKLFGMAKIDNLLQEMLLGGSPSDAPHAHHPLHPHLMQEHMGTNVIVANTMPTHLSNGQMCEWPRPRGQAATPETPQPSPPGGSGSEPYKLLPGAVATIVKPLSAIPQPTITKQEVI

Test [16] concerns the target Oxysterols receptor LXR-alpha (Homo sapiens) (UniProt Q13133). Description: ATG_LXRa_TRANS: Attagene TRANS-FACTORIAL HepG2 Assay for human Liver X Receptor alpha (LXRa) (AID 2282980). Conditions: HepG2 Attagene TRANS reporter, LXRa transactivation. Put shortly: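 Transfect HepG2 with GAL4-UAS multiplex reporter constructs (TRANS format, chimeric receptor-GAL4); treat 24 h; extract RNA, reverse-transcribe, PCR-amplify, FAM-label, HpaI-digest; resolve fragments by capillary electrophoresis. Upward response vs DMSO.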

Test [17] has as its target Androgen receptor (Homo sapiens) (UniProt P10275). Description: ATG_AR_TRANS: Attagene TRANS-FACTORIAL HepG2 Assay for human Androgen Receptor (AR) (AID 2282973). Conditions: HepG2 Attagene TRANS-FACTORIAL AR reporter transcription. The gist of the method: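 Steps: transfect HepG2 with multiple GAL4-UAS reporter transcription units (TRANS format, exogenous NR-Gal4 protein); dose 24 h; isolate RNA, reverse-transcribe, PCR-amplify, FAM-label, HpaI-digest; resolve by capillary electrophoresis. Positive direction vs DMSO.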

Test [18] deals with Bile acid receptor (Homo sapiens) (UniProt Q96RI1). Description: ATG_FXR_TRANS: Attagene TRANS-FACTORIAL HepG2 Assay for Farnesoid X Receptor (FXR) (AID 2282979).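 Further: hits raise reporter mRNA above DMSO so AC50 marks FXR activation.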 Conditions: HepG2 Attagene TRANS FXR-GAL4 reporter transcription. Put shortly:
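Transient transfection of HepG2 with multiplexed GAL4-UAS reporter units; exogenous FXR-GAL4 chimera. Dose 24 h → TriZol RNA → oligo(dT) RT → PCR, 6-FAM primer extension, HpaI cut → CE. Gain vs DMSO.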

Test [19] in a line: ATG_GAL4_TRANS: Attagene TRANS-FACTORIAL HepG2 Assay for GAL4 (Internal Marker) (AID 2282976). Conditions: HepG2 Attagene TRANS GAL4 internal marker reporter. The gist of the method:
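First, HepG2 cells were transfected with reporter units under GAL4-UAS control. Next, they were treated with chemical for 24 h. Finally, RNA was reverse-transcribed, PCR-amplified, FAM-labelled and resolved by capillary electrophoresis, with induction scored against DMSO.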

Each structure is given as a SMILES string. Inconclusive results are not listed. Active and inactive are the calls of the source. How the source made its calls, unless noted: active means hit-call score of the fitted dose curve at least 0.9, where 1 is the maximum; inconclusive means response in the unintended direction; inactive means score below 0.9.

Sequence of Steroid hormone receptor ERR1 (Homo sapiens) (P11474 whole entry, looked up, the tested form may be a part): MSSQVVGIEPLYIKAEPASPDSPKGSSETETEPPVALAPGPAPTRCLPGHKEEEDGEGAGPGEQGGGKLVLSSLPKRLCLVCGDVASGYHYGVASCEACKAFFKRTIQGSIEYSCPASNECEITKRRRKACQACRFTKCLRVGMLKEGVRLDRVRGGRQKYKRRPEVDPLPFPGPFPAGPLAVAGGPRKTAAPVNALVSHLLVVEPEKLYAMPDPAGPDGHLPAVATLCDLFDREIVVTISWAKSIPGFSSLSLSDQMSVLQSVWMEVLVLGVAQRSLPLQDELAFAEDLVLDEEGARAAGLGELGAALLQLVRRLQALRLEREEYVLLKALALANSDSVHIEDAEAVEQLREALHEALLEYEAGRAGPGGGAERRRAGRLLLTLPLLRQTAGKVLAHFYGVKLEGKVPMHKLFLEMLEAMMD
Sequence of Androgen receptor (Homo sapiens) (P10275 whole entry, looked up, the tested form may be a part): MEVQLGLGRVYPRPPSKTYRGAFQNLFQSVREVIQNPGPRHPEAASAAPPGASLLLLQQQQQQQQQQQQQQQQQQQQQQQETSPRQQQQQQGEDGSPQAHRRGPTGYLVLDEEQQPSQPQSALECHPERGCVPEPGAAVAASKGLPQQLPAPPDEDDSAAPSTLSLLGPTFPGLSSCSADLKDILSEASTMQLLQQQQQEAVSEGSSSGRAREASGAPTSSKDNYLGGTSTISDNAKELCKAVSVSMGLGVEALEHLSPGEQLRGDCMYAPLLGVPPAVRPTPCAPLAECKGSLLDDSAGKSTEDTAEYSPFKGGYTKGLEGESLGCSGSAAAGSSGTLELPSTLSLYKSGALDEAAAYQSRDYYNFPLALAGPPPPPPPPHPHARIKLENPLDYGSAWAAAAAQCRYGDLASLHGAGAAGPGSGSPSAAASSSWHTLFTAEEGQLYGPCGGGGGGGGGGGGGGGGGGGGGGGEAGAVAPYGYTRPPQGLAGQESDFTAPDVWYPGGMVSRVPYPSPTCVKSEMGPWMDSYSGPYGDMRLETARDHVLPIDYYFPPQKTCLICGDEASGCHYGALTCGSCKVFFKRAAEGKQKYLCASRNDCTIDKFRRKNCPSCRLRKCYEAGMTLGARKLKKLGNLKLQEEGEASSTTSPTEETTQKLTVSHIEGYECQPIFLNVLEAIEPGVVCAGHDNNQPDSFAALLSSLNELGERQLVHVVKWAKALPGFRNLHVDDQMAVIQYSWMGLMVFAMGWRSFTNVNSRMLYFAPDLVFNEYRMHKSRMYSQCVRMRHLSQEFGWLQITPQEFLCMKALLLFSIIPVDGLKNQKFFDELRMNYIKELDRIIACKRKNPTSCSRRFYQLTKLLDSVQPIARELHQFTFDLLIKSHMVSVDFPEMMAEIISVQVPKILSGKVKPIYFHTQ
Sequence of Nuclear respiratory factor 1 (Homo sapiens) (Q16656 whole entry, looked up): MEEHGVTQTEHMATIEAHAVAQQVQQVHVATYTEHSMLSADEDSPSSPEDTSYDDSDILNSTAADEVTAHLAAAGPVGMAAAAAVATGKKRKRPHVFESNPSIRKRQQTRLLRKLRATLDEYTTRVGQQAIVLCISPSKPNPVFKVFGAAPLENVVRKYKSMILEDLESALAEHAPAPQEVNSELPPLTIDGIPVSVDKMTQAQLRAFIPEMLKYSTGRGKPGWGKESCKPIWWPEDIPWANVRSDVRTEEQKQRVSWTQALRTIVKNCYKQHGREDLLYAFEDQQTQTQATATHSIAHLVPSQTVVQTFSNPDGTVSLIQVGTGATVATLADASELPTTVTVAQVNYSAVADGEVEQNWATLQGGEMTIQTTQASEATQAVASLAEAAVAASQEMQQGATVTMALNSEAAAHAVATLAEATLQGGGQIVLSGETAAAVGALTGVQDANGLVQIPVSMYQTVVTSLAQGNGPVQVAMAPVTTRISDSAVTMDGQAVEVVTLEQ
Sequence of Estrogen-related receptor gamma (Homo sapiens) (P62508 whole entry, looked up, the tested form may be a part): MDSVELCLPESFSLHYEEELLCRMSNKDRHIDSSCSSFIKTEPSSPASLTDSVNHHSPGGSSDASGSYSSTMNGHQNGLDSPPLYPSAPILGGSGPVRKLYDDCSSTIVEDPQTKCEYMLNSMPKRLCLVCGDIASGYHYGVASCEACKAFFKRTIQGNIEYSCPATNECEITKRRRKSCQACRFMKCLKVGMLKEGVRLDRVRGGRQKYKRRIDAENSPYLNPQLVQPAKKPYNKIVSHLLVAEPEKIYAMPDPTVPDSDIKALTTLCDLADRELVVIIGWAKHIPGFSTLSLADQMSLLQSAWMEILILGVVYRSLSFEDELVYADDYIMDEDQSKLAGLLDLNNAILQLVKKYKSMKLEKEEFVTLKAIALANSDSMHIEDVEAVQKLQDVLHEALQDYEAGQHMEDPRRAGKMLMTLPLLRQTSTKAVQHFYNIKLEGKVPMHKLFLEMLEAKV
Sequence of Glucocorticoid receptor (Homo sapiens) (P04150 whole entry, looked up, the tested form may be a part): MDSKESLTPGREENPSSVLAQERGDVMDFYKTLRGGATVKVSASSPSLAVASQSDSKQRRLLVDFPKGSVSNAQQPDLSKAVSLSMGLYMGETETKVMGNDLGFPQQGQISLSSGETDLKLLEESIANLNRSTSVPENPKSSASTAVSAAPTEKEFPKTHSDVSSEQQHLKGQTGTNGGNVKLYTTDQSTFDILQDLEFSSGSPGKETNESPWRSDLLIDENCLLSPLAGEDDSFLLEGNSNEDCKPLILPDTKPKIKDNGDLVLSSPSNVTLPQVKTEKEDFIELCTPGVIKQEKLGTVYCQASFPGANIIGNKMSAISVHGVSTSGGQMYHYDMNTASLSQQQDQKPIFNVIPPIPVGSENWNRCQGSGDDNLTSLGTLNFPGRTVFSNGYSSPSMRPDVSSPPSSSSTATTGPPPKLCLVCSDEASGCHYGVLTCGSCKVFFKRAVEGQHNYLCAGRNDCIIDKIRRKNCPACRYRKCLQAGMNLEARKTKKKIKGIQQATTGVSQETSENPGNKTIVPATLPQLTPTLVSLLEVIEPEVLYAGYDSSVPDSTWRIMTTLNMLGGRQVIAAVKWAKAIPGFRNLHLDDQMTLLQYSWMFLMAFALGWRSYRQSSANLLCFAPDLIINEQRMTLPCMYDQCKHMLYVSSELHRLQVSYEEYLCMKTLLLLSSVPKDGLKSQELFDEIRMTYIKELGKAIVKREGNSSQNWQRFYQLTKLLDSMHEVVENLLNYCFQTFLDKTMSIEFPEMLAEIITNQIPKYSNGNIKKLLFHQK

`N#Cc1ccc(Cl)cc1`: the compound was classed as inactive in test [1], in test [2], in test [3], in test [4], in test [5] and in [6]. Further, the result in test [7], in test [8], in test [9], in [10], in test [11] and in [12] was inactive.
With `Clc1ccc(C(Cl)(Cl)Cl)cn1`, the call in [13], in [2], in test [14], in test [15], in test [6] and in test [8] was inactive. Moreover, the outcome in test [9], in test [10], in test [11] and in [12] was inactive.
`ClCCN1CCOCC1`: the call in test [13], in [2], in [16], in [15], in test [6] and in test [7] was inactive. Besides, the call in test [8], in [9], in test [10], in [11] and in test [12] was inactive.
`CC(=Cc1ccccc1)[N+](=O)[O-]`: the outcome in [13], in test [4], in test [15], in test [6], in [8] and in [9] was inactive. In addition, in test [11], the call was inactive. The AC50 in test [2] was 11.1 µM (active); in test [10], 17.2 µM (active); in [12], 18.6 µM (active).
In the case of `Cc1cc(C(C)(C)c2ccc(O)c(C)c2)ccc1O`, the compound was classed as inactive in test [1], in test [17], in test [14], in test [15], in test [7] and in test [10]. The outcome in test [11] and in [12] was inactive. Also, the AC50 in [2] is 36.4 µM (active); in test [18], 4.72 µM (active); in [8], 69.3 µM (active); in test [9], 89.7 µM (active).
For `Brc1ccc(Oc2c(Br)cc(Br)cc2Br)c(Br)c1`, the outcome in test [1], in [2], in test [17], in test [3], in [19] and in test [18] was inactive. Moreover, the result in test [16], in test [15], in [7], in test [8], in test [9] and in test [10] was inactive. Besides, the result in [11] and in test [12] was inactive.
In the case of `COCCl`, the call in [1], in test [2], in test [17], in test [3], in [19] and in [14] was inactive. Also, the compound was classed as inactive in test [16], in test [6], in test [7], in test [9], in test [10] and in test [11]. Also, the outcome in [12] was inactive.
Regarding `CC(O)(CS(=O)(=O)c1ccc(F)cc1)C(=O)Nc1ccc(C#N)c(C(F)(F)F)c1` (stereo not drawn), the call in [1], in test [2], in test [3], in test [19], in test [16] and in [6] was inactive. Further, the outcome in test [7], in test [9], in test [10], in test [11] and in [12] was inactive.
For the compound `Cl[C@H]1OCCO[C@@H]1Cl`, the result in test [1], in test [2], in test [3], in [4], in test [16] and in test [5] was inactive. Besides, the call in test [6], in test [7], in test [9], in [10], in [11] and in test [12] was inactive.
On to `C[C@]12CC[C@@H](O)C[C@@H]1CC[C@@H]1[C@@H]2CC[C@]2(C)C(=O)CC[C@@H]12`, for which the compound was classed as inactive in test [1], in [2], in test [3], in test [19], in test [14] and in [16]. The compound was classed as inactive in test [5], in [9], in test [10], in [11] and in test [12].
Take `O=[N+]([O-])c1ccccc1O`: the result in test [1], in test [2], in test [3], in test [19], in [16] and in test [15] was inactive. Also, the result in test [7], in test [8], in test [9], in test [10], in test [11] and in [12] was inactive.

As a reminder, the AC50 is the concentration at which the activity in the assay is half-maximal.

These data come from PubChem BioAssay (EPA / NIEHS).
